Data on ten compounds can be found in PubChem BioAssay (NCATS).

Inconclusive results are not listed. Unmarked numbers belong to inactive results. Calls of active or inactive are those of the source. Calls follow the shape of the dose curve; as a rule, active = well fitted cell-killing curve with a large enough effect; inconclusive = small, poorly fitted or top-dose-only effect; inactive = no such curve, though single readings can be large or run the other way. Peptide text beside a SMILES is read from it.
Potency is read from the fitted curve at half-maximal effect.

This assay is described as follows: Cell Viability - LYMP2-001 (AID 921). Also: nearly all actives have a fitted effect of over 70% in size.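 As to activity change, negative = cytotoxic: 0% = DMSO only and full inhibition = tetraoctylammonium bromide control wells.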 To be noted: LYMP2-001 lymphoblastoid cell viability; series mostly up to 92.2 µM; activity change, negative = cytotoxic: at the top concentration. An excerpt: NIH Chemical Genomics Center [NCGC]
NIH Molecular Libraries Screening Centers Network [MLSCN]
National Institutes of Environmental Health Sciences [NIEHS]
National Toxicology Program [NTP]
We have developed a 1536-well cell-based assay for quantitative high throughput screening (qHTS) against a number of cell lines to determine in vitro cytotoxicity of small molecules. This particular assay uses a human lymphoblastoid cell line (LYMP2-001) purchased from Coriell Institute for Medical Research.
NCGC Assay Protocol Summary:
The CellTiter-Glo luminescent cell viability assay (Promega) is a homogeneous method to measure the number of viable cells in culture. The end point readout of this assay is based on quantitation of intracellular ATP, an indicator of metabolic activity, using the luciferase reaction. Luciferase catalyzes the oxidation of beetle Luciferin to oxyluciferin and light in the presence of ATP. The luminescent signal is proportional to amount of ATP present.
Using the CellTiter-Glo luminescent cell viability assay, the amount of cellular ATP was measured in the lymphoblastoid cell line with complete culture medium following compound treatment for 24 hours. The assay was performed in opaque white Kalypsys 1536-well plates. In the screen, tetraoctylammonium bromide was used as positive control. Library compounds were measured for their ability to cause acute toxicity in the cell line, as reflected by a decrease in intracellular ATP levels, in a concentration-dependent manner. […] AC50 values were determined from concentration-response data modeled with the standard Hill equation.
qHTS protocol for CellTiter Glo lymphoblastoid cellular assay
[Step] [Parameter] [Value] [Description]
1. Reagent; 5 uL; 2500 lymphoblastoid cells/well
2. Time; 5 hr; 37 C incubation
4. Controls; 23 nL; Tetraoctylammonium bromide 6.4pM to 92 uM
5. Time; 24 hr; 37 C incubation
6. Reagent; 5 uL; CellTiter Glo reagent
7. Time; 30 min; Room Temperature
8. Detection; Luminescence; Viewlux plate reader
Keywords: cell viability, cytotoxicity, lymphoblastoid cell line, luminescence, NTPHTS, NTPHTS_NCGC, NIEHS, DSSTox, MLSMR, MLSCN, NIH Roadmap, qHTS, NCGC
On to `CC(=O)Nc1ccc(O)cc1`, for which the “activity change, negative = cytotoxic” value is -18.8%.
Turning to `NS(=O)(=O)c1cc(C(=O)O)c(NCc2ccco2)cc1Cl`, the “activity change, negative = cytotoxic” value is -19.1%.
Same read-out and setting: the figure for `Cc1ccc(C)c(OCCCC(C)(C)C(=O)O)c1` is -12.9%; for `COc1c2occc2cc2ccc(=O)oc12` it is -7.67%.
Take `CN(C)c1ccc2nc3ccc(=[N+](C)C)cc-3sc2c1`: the Potency is 10 µM (active).
As to `CCc1nc(N)nc(N)c1-c1ccc(Cl)cc1`, the “activity change, negative = cytotoxic” value was -12.5%.
Still for that read-out and setting: the value for `c1ccc2[nH]c(-c3cscn3)nc2c1` was -26.5%.
For `CS(=O)(=O)OCCCCOS(C)(=O)=O`, the Potency entry was “inactive”.
Turning to `COC(=O)[C@H](Cc1ccccc1)NC(=O)[C@@H](N)CC(=O)O` (H-Asp-Phe-OMe), the “activity change, negative = cytotoxic” value was -10.7%.
On the same count and under the same terms, the value for `CCCc1cc(=O)[nH]c(=S)[nH]1` was 0.688%.
